About 79,000 compounds went through this panel and 15% of them were active in at least one assay; those are over-represented in the sample as a whole. No stated cut-off is given here; in the data, active means growth inhibition above about 70%; inactive means the rest.
Assays:
[1] = NCI Yeast Anticancer Drug Screen. Data for the rad50 strain (AID 155);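 further: 0% = growth of vehicle-only cultures of the same strain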; settings: S. cerevisiae rad50 strain growth inhibition; at 50.0 µM; stronger effect = higher value
How it was run: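 Relative growth inhibition (compound vs vehicle) was measured in yeast with a defined repair-gene alteration.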

[2] = NCI Yeast Anticancer Drug Screen. Data for the mec2-1 strain (AID 157); settings: S. cerevisiae mec2-1 strain, at 50.0 µM, stronger effect = higher value
How it was run: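 Using mec2-1 yeast: add compound, measure growth, express inhibition versus vehicle-treated cultures.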

[3] = NCI Yeast Anticancer Drug Screen. Data for the sgs1 mgt1 strain (AID 161);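 further: 0% = growth of cultures given vehicle only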; settings: S. cerevisiae sgs1 mgt1 strain, at 50.0 µM, stronger effect = higher value
How it was run: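 Yeast cells carrying a defined DNA-repair defect were exposed to test compounds. Growth inhibition was measured relative to vehicle-treated controls.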

[4] = NCI Yeast Anticancer Drug Screen. Data for the cln2 rad14 strain (AID 165);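 further: 0% = growth equal to vehicle treated cultures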; settings: S. cerevisiae cln2 rad14 strain, at 50.0 µM, stronger effect = higher value
How it was run: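 Yeast strain cln2 rad14, bearing defects in cell cycle control and DNA repair, serves as the test system; values reflect growth inhibition compared with vehicle.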

[5] = NCI Yeast Anticancer Drug Screen. Data for the bub3 strain (AID 167); settings: S. cerevisiae bub3 mutant strain, at 50.0 µM, stronger effect = higher value
How it was run: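 Screening used yeast with an engineered genetic alteration affecting cell cycle control. Compound-exposed cultures were compared with vehicle cultures, and reduced growth was taken as inhibition.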

[6] = NCI Yeast Anticancer Drug Screen. Data for the mlh1 rad18 strain (AID 175); settings: S. cerevisiae mlh1 rad18 strain growth inhibition; at 50.0 µM; stronger effect = higher value
How it was run: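 Steps: expose repair-defective yeast to compound; measure growth; express inhibition against vehicle-treated controls.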

Measured: growth inhibition

Cc1cn(C2CCCCC2O)c(=O)[nH]c1=O (stereo unspecified)
inactive: [1] -15.8% | [2] -14% | [3] -2.85% | [4] 12.6% | [5] -15.1% | [6] -16.9%

CN(C=O)c1ccccc1
inactive: [1] 3.6% | [2] 1.8% | [3] 6.15% | [4] 11.7% | [5] 2.05% | [6] 3.05%

CN=C/C(C(C)=O)=C(\C)O
inactive: [1] 4.1% | [2] -0.05% | [3] -4.85% | [4] 3.6% | [5] 8.5% | [6] 0.65%

Cc1c(Cl)c(C)c(Cc2c(C)c(Cl)c(C)c(Cl)c2O)c(O)c1Cl
inactive: [1] -4.7% | [2] -40.4% | [3] -20.6% | [4] -11.7% | [5] -5.2% | [6] -5.9%

COc1ccc(NC(=O)Oc2ccccc2C(N)=O)c(Cl)c1
inactive: [1] -2.05% | [2] 10.8% | [3] 3.65% | [4] 4.6% | [5] 18.4% | [6] 9.75%

COc1cc(Cc2cc(OC)c(OC)c(OC)c2)ccc1O
inactive: [1] -23.4% | [2] -8.5% | [3] -8.5% | [4] -2.6% | [5] 19.1% | [6] 9.5%

CCOP(=O)(OCC)/C(C#N)=C/c1c(C)[nH]c2ccccc12
inactive: [1] 0.5% | [2] -10.8% | [3] 18.6% | [4] 13.4% | [5] -7.45% | [6] 25.7%

O=C(NC12CC3CC(NC(=O)c4ccccc4)(CC(C1)c1ccccc13)C2)c1ccccc1
inactive: [1] 42.9% | [2] 40.2% | [3] 57.4% | [4] 27.4% | [5] 52.5% | [6] 38.4%

CCCCCC(C(C)=O)C(C)=O
inactive: [1] -17.5% | [2] -19.6% | [3] -15.1% | [4] 0.45% | [5] -15.8% | [6] -15.6%

CCCOC(=O)/C=C(\Cl)C(=O)OCCC
inactive: [1] -0.95% | [2] 4.15% | [3] 0.65% | [4] -23.2% | [5] -45.6% | [6] -5.8%

O=C1CC2(CC(=O)N1CCc1c[nH]c3ccccc13)OCCO2
inactive: [1] -1.35% | [2] 9.05% | [3] 10.1% | [4] -0.5% | [5] 20.6% | [6] -6.15%

CC1(C)OC2C(CO)OC(n3cnc4c(=S)nc(N)[nH]c43)C2O1 (stereo unspecified)
inactive: [1] 18.6% | [2] 12.8% | [3] 2.5% | [4] -24.1% | [5] 12.5% | [6] 21.7%

O=C(c1ccc(Cl)cc1)c1cc([N+](=O)[O-])cc([N+](=O)[O-])c1
inactive: [1] -0.35% | [2] 3% | [3] -2.45% | [4] -49.6% | [5] 22.8% | [6] -8.75%

Nc1cn[nH]c(=O)n1
inactive: [1] -3.6% | [2] 20.6% | [3] 2% | [4] 13.3% | [5] 10.4% | [6] 2.7%

CC(=O)C(C)(C)CCC(C)(C)C(C)=O
inactive: [1] 2.95% | [2] -12.6% | [3] -4% | [4] 13.1% | [5] 8.4% | [6] -20.6%

CCNCc1cc(Nc2nc(NC3CCC(N(C)C)CC3)c3ccccc3n2)ccc1OC (stereo unspecified)
inactive: [1] 2.4% | [2] 7% | [3] -5.8% | [4] 28.3% | [5] 3.45% | [6] 9%

CC(C)N1COC(c2ccccc2)C1 (stereo unspecified)
inactive: [1] 6.05% | [2] 0.35% | [3] -19.1% | [4] -17.9% | [5] -24.9% | [6] -26.1%

CCOC(=O)C[C@@]1(C)C(=O)O[C@H](c2ccccc2)N1C(=O)c1ccccc1
inactive: [1] 13.2% | [2] 6.4% | [3] 14.2% | [4] 29.9% | [5] 11.8% | [6] 15.1%

CCCOC(=O)C(O)c1ccc(C)cc1 (stereo unspecified)
inactive: [1] -1.5% | [2] -11.8% | [3] 12.9% | [4] -3.75% | [5] 5.7% | [6] -14.7%

CCCC(=O)c1ccc2c(c1)CCc1cc(O)ccc1-2
inactive: [1] 13.8% | [2] 1.35% | [3] 12.3% | [4] -5.05% | [5] 23.4% | [6] 1.6%

C=CCN(CC=C)/N=N/c1nc[nH]c1C(N)=O
inactive: [1] 28.1% | [2] 8.55% | [3] 14.7% | [4] 5.75% | [5] -5.55% | [6] 22.1%

COc1cccc(NC(=S)Nn2c(C)nc3ccccc3c2=O)c1
inactive: [1] -25.2% | [2] -14% | [3] -17.1% | [4] 0.25% | [5] -11.3% | [6] -28.6%

COc1ccc(C2C(C#N)=C(S)N(C3OC(COC(C)=O)C(OC(C)=O)C(OC(C)=O)C3OC(C)=O)C(c3ccccc3)=C2C(C)=O)cc1 (stereo unspecified)
inactive: [1] 44% | [2] 38.4% | [3] 42% | [4] -4.2% | [5] -38.9% | [6] 39%

CNCCCc1cc(-c2ccc([N+](=O)[O-])cc2)n[nH]1
inactive: [1] -1.55% | [2] 0.5% | [3] -3.25% | [4] 12.6% | [5] 13.6% | [6] 6.6%

Cc1cc(Br)ccc1NC1=CC(=O)C(=O)c2ccccc21
inactive: [1] 9.95% | [2] 19.6% | [3] -3.4% | [4] 11.3% | [5] 13.2% | [6] 32.1%

CC(C)N(C(=O)C12CC3CC(CC(C3)C1)C2)C(C)C
inactive: [1] 24.9% | [2] 0.45% | [3] 8.05% | [4] 13.2% | [5] 20.9% | [6] 6.15%

O=C(Nc1ccc2c(O)c(N=Nc3ccc(N=Nc4ccc(S(=O)(=O)O)cc4)cc3)c(S(=O)(=O)O)cc2c1)c1ccccc1
inactive: [1] 18.9% | [2] -5.8% | [3] 2.9% | [4] -9.1% | [5] 8.8% | [6] 14.7%

COC1OC(CO)C(O)C(NC(=O)[C@H](Cc2ccc(O)cc2)NC(=O)OCc2ccccc2)C1O (stereo partly specified)
inactive: [1] 8.6% | [2] -3.75% | [3] 3.2% | [4] -6.05% | [5] -0.5% | [6] 7.1%

CC(C)CCOC(=O)c1ccc(C(C)C)cc1
inactive: [1] 7.65% | [2] 9.85% | [3] -0.35% | [4] -17.7% | [5] 46.6% | [6] 5.3%

COC(=O)NC1C(C)OC(OC2C/C=C(/C)C3C=CC4C(OC5CC(OC6CCC(OC7CC(O)C(OC8CCC(O)C(C)O8)C(C)O7)C(C)O6)C(OC(C)=O)C(C)O5)C(C)CC(C)C4C3(C)/C(O)=C3/C(=O)OC4(CC(C=O)=CC(O)C4/C=C\2C)C3=O)CC1(C)[N+](=O)[O-] (stereo unspecified)
inactive: [1] 21.1% | [2] 20.9% | [3] 22.2% | [4] 25.6% | [5] 22.9% | [6] -38%

O=C(CCBr)NC(=O)OC/C=C\c1ccccc1
inactive: [1] 7.7% | [2] 34.8% | [3] 12.2% | [4] 8% | [5] 5.1% | [6] 15.2%

CS/C(=C\c1ccc2ccccc2[n+]1C)N1CCN(CCCO)CC1
inactive: [1] 23.4% | [2] 10% | [3] 9.95% | [4] -20.6% | [5] -7.4% | [6] 38.1%

O=C(O)C1=CN=C(C(=O)O)NN1
inactive: [1] -24.4% | [2] -23.2% | [3] -28.8% | [4] 19.5% | [5] -4.15% | [6] -34.5%

BrC1(Br)C2CC/C=C/CCCCC21 (stereo unspecified)
inactive: [1] -10.1% | [2] 13.9% | [3] 20.9% | [4] -1.85% | [5] -3.05% | [6] -27.1%

Nc1nc2c([nH]c(=O)n2C2OC(CO)C(O)C2O)c(=O)n1N (stereo unspecified)
inactive: [1] 16.1% | [2] 6.2% | [3] 18.8% | [4] -13% | [5] 9.95% | [6] 5.2%

COC(=O)C(C)c1cc2ccccc2[nH]1 (stereo unspecified)
inactive: [1] -8% | [2] -8.65% | [3] 0.9% | [4] -11.4% | [5] -46.7% | [6] 0.75%

O=c1cc(-c2ccc(O)cc2)oc2cc(O)cc(O)c12
inactive: [1] 5.85% | [2] -5.65% | [3] -8.45% | [4] -43.5% | [5] -20.9% | [6] -14.9%

CN(C)CCC(O)c1ccccc1 (stereo unspecified)
inactive: [1] 7.2% | [2] -1.25% | [3] 2.2% | [4] -20.5% | [5] -6.2% | [6] -22.6%

Cc1cc(N=Nc2ccc(C(=O)Nc3ccc4cc(S(=O)(=O)O)ccc4c3)cc2)c(N)c(N=Nc2ccc(N=Nc3ccc(O)c(C(=O)O)c3)cc2)c1N
inactive: [1] 8.2% | [2] 29.6% | [3] 53.8% | [4] -21.9% | [5] -11.3% | [6] 44.6%

O=C(OCCN=c1c2ccccc2ccc2ccccc12)c1cc([N+](=O)[O-])cc([N+](=O)[O-])c1
inactive: [1] 13.1% | [2] 4.75% | [3] 34.3% | [4] 21% | [5] 13.6% | [6] 39.8%

CCCNc1nc(C)nc2[nH]c(Cc3ccccc3)c(C)c12
inactive: [1] 12.4% | [2] 11.9% | [3] 21.9% | [4] 0.8% | [5] 14.8% | [6] 27.1%
